Source: PubChem BioAssay
The source made the active and inactive calls. Unless noted, the rule behind the calls is not given here.

Columns and labels:
[1] = HepG2 liver cancer cell viability effects, profiling panel, resazurin fluorescence, 24 h, PK04 Diversity Set (AID 1172); conditions: higher = more signal; note: test concentration not given here
[2] = basal S. cerevisiae growth modulation, no modifier, primary screen, OD600, strain BY4716, 24 h, basal condition (AID 1173); conditions: OD600, 24 h, higher = more signal, called active from +8 up or from −8 down
[3] = MM1S myeloma cell viability, profiling panel, resazurin fluorescence, basal, 24 h, PK04 Diversity Set (AID 1174); conditions: higher = more signal, called active from +8 up or from −8 down;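 note: MM1S multiple myeloma cell line; test concentration not given here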
[4] = biological target: Dihydroorotate dehydrogenase (quinone), mitochondrial (Plasmodium falciparum (isolate 3D7)) (UniProt Q08210); assay: PfDHODH enzyme inhibitors, primary screen, biochemical, C-terminal His tag, absorbance 600 nm (AID 1175); conditions: DCIP absorbance 600 nm, higher = more signal, called active from +8 up or from −8 down;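 note: recombinant parasite enzyme with a five histidine tag at its C terminus; test concentration not given here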
[5] = P. aeruginosa biofilm formation inhibitors, primary screen, strain PAO1, LB-PBS medium, absorbance 600 nm (AID 1176); note: test concentration not given here; conditions: P. aeruginosa PAO1 growth/biofilm, A600, 12 h; higher = more signal
[6] = S. cerevisiae RM11-1a growth modifiers, primary screen, strain RM11-1a, OD600, basal, 24 h (AID 1177); conditions: OD600, 24 h, higher = more signal, called active from +8 up or from −8 down;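 note: cultures grown under basal conditions with no added stressor; test concentration not given here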
[7] = E. coli acrAB mutant growth effects, primary screen, E. coli filamentation inducers, strain DRC39, OD650, 24 h (AID 1178); conditions: higher = more signal, called active from +8 up or from −8 down;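 note: growth measured as culture turbidity by optical density at 650 nm; test concentration not given here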
[8] = E. coli acrAB mutant growth effects, primary screen, E. coli filamentation inducers, strain DRC39, OD650, 48 h (AID 1179);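 note: screen aims at cell division blockers that make cells filament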; conditions: E. coli DRC39 delta-acrAB growth, higher = more signal, called active from +8 up or from −8 down
[9] = RPMI8226 myeloma cell viability, profiling panel, resazurin fluorescence, basal, 24 h, PK04 Diversity Set (AID 1180); conditions: higher = more signal;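 note: RPMI8826 multiple myeloma cell line at 5000 cells per well; test concentration not given here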
[10] = biological target: E3 ubiquitin-protein ligase XIAP (Homo sapiens) (UniProt P98170); assay: XIAP binders, primary screen, biophysical, small-molecule microarray, fluorescence 635 nm (AID 1181); conditions: small-molecule microarray binding, higher = more signal;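 note: score merges 667 nm emission and signal to noise over triplicate slides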
E3 ubiquitin-protein ligase XIAP (Homo sapiens), sequence (P98170 whole entry, looked up): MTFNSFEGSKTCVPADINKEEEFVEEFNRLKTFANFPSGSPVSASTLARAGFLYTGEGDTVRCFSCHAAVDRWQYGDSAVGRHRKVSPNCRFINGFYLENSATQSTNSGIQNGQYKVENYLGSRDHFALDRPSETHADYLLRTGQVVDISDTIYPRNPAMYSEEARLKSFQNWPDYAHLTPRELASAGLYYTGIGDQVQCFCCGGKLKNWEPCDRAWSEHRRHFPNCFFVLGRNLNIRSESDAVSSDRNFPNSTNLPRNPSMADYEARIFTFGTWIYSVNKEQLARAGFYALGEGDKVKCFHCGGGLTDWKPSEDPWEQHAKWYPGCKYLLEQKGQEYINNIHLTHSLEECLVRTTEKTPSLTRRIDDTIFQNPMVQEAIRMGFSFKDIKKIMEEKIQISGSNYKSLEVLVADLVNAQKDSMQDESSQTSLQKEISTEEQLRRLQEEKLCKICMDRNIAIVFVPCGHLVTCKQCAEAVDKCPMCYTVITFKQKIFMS

Dihydroorotate dehydrogenase (quinone), mitochondrial (Plasmodium falciparum (isolate 3D7)), sequence (Q08210 whole entry, looked up): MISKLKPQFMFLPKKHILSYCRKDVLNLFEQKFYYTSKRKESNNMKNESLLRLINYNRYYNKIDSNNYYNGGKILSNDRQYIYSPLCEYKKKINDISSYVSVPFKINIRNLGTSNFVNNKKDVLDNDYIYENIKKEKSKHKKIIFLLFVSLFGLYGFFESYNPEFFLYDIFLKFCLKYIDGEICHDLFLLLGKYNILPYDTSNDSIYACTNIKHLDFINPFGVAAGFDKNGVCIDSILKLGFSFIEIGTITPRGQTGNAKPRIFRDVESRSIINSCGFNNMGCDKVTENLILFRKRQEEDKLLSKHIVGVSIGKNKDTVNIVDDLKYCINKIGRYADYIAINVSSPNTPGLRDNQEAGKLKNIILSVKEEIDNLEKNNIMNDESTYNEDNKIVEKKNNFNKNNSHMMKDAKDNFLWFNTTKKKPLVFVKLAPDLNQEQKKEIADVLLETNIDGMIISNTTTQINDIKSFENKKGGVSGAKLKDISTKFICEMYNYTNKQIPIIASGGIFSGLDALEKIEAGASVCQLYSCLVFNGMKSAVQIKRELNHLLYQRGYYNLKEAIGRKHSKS

Row | Compound | z-score [1] | z-score [2] | z-score [3] | composite z-score [4] | z-score [5] | z-score [6] | z-score [7] | z-score [8] | z-score [9] | composite z-score [10]
1 | C=C(CCCC)C(=O)CC[C@@H](OC(C)=O)c1ccc(OCCO)cc1 | -0.603 | -2 (inactive) | -0.953 (inactive) | -1.78 (inactive) | 1.07 (inactive) | 0.662 (inactive) | 0.227 (inactive) | 0.189 (inactive) | -0.894 | -0.074
2 | C=C[C@H](OC)[C@@H](O)c1ccc(OC)c(O)c1 | 0.0143 | -0.506 (inactive) | 0.546 (inactive) | 0.255 (inactive) | 0.65 (inactive) | -0.0878 (inactive) | 0.37 (inactive) | 0.905 (inactive) | 0.252 | -0.289
3 | CC(C)c1ccc(NN2C(C(O)C(C)c3ccccc3)C=CC3C(=O)N(c4ccccc4)C(=O)C32)cc1 (stereo not given) | -1.72 | 0.0145 (inactive) | -1.23 (inactive) | -0.259 (inactive) | 1.22 (inactive) | 0.208 (inactive) | -0.828 (inactive) | -0.764 (inactive) | -1.2 | 0.155
4 | CCCCN1CC=CC23O[C@@H]4C=CCCOC(=O)C4[C@H]2C(=O)N(CCO)[C@@H]3C1=O (stereo not given in full) | 0.551 | -0.0816 (inactive) | 0.309 (inactive) | 0.0051 (inactive) | 0.345 (inactive) | 0.13 (inactive) | -0.323 (inactive) | -0.414 (inactive) | -0.0692 | -0.104
5 | C=CCNC(=O)[C@H]1[C@@H]2C(=O)O[C@@H](c3ccccc3)[C@@H](c3ccccc3)N2[C@@H](c2ccc(OCCO)cc2)[C@]12C(=O)Nc1ccc(C#Cc3ccc(OC)cc3)cc12 | -1.06 | 2.32 (inactive) | -0.512 (inactive) | -2.27 (inactive) | 2.18 (inactive) | 3.66 (inactive) | -0.672 (inactive) | -0.995 (inactive) | -1.29 | 1.29
6 | C=C(CC1([C@@H](NP(=O)(c2ccccc2)c2ccccc2)[C@H]2C[C@@H]2CCCC)CC1)c1cccc(OC)c1 | 2.56 | 2.17 (inactive) | 1.08 (inactive) | -0.0873 (inactive) | 0.0944 (inactive) | 1.61 (inactive) | -0.283 (inactive) | -0.216 (inactive) | 3.23 | 0.219
7 | O=C/C=C/c1ccc(-c2ccccc2)cc1 | -0.0736 | -18.6 (active) | -1.08 (inactive) | -2.53 (inactive) | -0.944 (inactive) | -21.6 (active) | 1.29 (inactive) | 0.917 (inactive) | -5.15 | 0.0097
8 | COc1c(C)cc(-c2nc(-c3ccccc3)c3c(c2C)CO[Si]3(C(C)C)C(C)C)cc1C | 1.16 | 0.709 (inactive) | 0.032 (inactive) | 0.08 (inactive) | 0.845 (inactive) | -0.0161 (inactive) | 0.187 (inactive) | 0.135 (inactive) | 0.199 | 0.53
9 | COc1ccc(C(O)C2C=CC3C(=O)N(C)C(=O)C3N2Nc2ccccc2)cc1 (stereo not given) | -1.73 | -3.09 (inactive) | -0.956 (inactive) | -0.685 (inactive) | 1.33 (inactive) | -0.119 (inactive) | -0.386 (inactive) | -0.605 (inactive) | -1.08 | 0.032
10 | COCCCNC(=O)[C@@]1(Cc2ccccc2I)c2ccccc2C(=O)N(Cc2ccccc2C(F)(F)F)[C@H]1c1ccc(CO)cc1 | 0.331 | -0.088 (inactive) | 0.377 (inactive) | 0.543 (inactive) | -0.963 (inactive) | 1.38 (inactive) | 0.309 (inactive) | 0.324 (inactive) | 0.426 | -0.223
11 | Cc1c(NC(=O)/C(C#N)=C/C=C/c2ccc([N+](=O)[O-])cc2)c(=O)n(-c2ccccc2)n1C | -0.559 | -0.546 (inactive) | 0.11 (inactive) | 0.142 (inactive) | -0.736 (inactive) | -0.254 (inactive) | -0.465 (inactive) | -0.412 (inactive) | 0.664 | -0.0581
12 | Cc1ccc(S[C@]2(C(=O)NC(C)C)CC(=O)N(Cc3ccccc3)[C@@H]2c2ccc(CO)cc2)cc1 | 0.15 | -0.0962 (inactive) | -0.792 (inactive) | -1.33 (inactive) | 0.637 (inactive) | -0.949 (inactive) | 1.19 (inactive) | 1.62 (inactive) | 1 | -0.177
13 | C[C@]1(C(=O)O)c2ccccc2C(=O)N(Cc2cc(C(F)(F)F)cc(C(F)(F)F)c2)[C@H]1c1ccc(CO)cc1 | 0.341 | 0.0491 (inactive) | 0.385 (inactive) | -0.979 (inactive) | -0.0528 (inactive) | -0.161 (inactive) | -0.124 (inactive) | -0.515 (inactive) | 0.306 | -0.173
14 | COC(=O)C(CC#Cc1ccc2c(c1)[C@]1(C(=O)N2)[C@H](c2ccccc2OCCO)N2[C@H](c3ccccc3)[C@H](c3ccccc3)OC(=O)[C@H]2[C@@H]1C(=O)N1CCN(c2ncccn2)CC1)C(=O)OC | -0.0452 | 2.09 (inactive) | -0.935 (inactive) | -16.6 (active) | 2.29 (inactive) | 3.65 (inactive) | 0.236 (inactive) | -0.11 (inactive) | -4.73 | 0.306
15 | C=CCNC(=O)[C@@H]1[C@H]2C(=O)O[C@H](c3ccccc3)[C@H](c3ccccc3)N2[C@H](c2ccc(OCCO)cc2)[C@@]12C(=O)Nc1ccc(C#CCNC(N)=O)cc12 | -0.0448 | 1.23 (inactive) | -0.286 (inactive) | -0.157 (inactive) | 1.18 (inactive) | 1.06 (inactive) | 0.0047 (inactive) | -0.568 (inactive) | 0.671 | 0.129
16 | Cc1ccc(S(=O)(=O)N2[C@@H](c3ccccc3)C(C(=O)O)=C[C@H]2C(C)(C)C)cc1 | -0.809 | -0.535 (inactive) | -0.912 (inactive) | 0.0392 (inactive) | 0.257 (inactive) | -1.13 (inactive) | -0.773 (inactive) | -0.0408 (inactive) | -2.03 | -0.18
17 | COCCOC(=O)N1C(=O)[C@@]2(c3cc(C#CCC(C(=O)OC)C(=O)OC)ccc31)[C@H](C(N)=O)[C@H]1C(=O)O[C@H](c3ccccc3)[C@H](c3ccccc3)N1[C@@H]2c1ccccc1OCCO | -0.0131 | -0.65 (inactive) | -1.99 (inactive) | -7.07 (inactive) | 3.05 (inactive) | -0.243 (inactive) | 0.664 (inactive) | 1.42 (inactive) | -5.51 | 0.231
18 | COC(=O)[C@@]1(Cc2ccc(F)cc2)[C@H]2c3cc(C(=O)N4CCCC4)n(CCSCCO)c3C[C@H]2CN1C(=O)c1ccccc1 | -0.704 | 1.54 (inactive) | -0.526 (inactive) | 0.289 (inactive) | 0.855 (inactive) | 1.3 (inactive) | -0.405 (inactive) | -0.317 (inactive) | -0.546 | 0.0378
19 | CCCCC(=C=CC[C@H](O)c1cccc(OCCO)c1)C[C@H](O)c1cc(Cl)cc(Cl)c1O | 1.89 | -2.65 (inactive) | 0.356 (inactive) | 0.189 (inactive) | 0.318 (inactive) | 0.275 (inactive) | 1.07 (inactive) | 0.923 (inactive) | 0.242 | -0.206
20 | COc1ccc([Si](C)(C)[C@H]2[C@H](CC(=O)N3CCC[C@H]3CO)O[C@@]3(C(=O)N(C)c4c(Br)cc(C)cc43)[C@@H]2C)cc1 | 0.728 | -0.966 (inactive) | 0.968 (inactive) | -1.3 (inactive) | 0.92 (inactive) | 0.301 (inactive) | 0.541 (inactive) | 0.24 (inactive) | 0.235 | 1.43
21 | OCCCc1cc[n+](Cc2cc3c(cc2Br)OCO3)cc1 | -0.0125 | -0.486 (inactive) | 0.463 (inactive) | -0.22 (inactive) | -0.653 (inactive) | -0.126 (inactive) | 0.311 (inactive) | -0.0111 (inactive) | 0.275 | -0.0931
22 | COc1ccc([Si](C)(C)[C@@H]2[C@@H](CC(=O)N3Cc4ccccc4C[C@H]3CO)O[C@]3(C(=O)N(Cc4ccc(I)cc4)c4ccccc43)[C@H]2C)cc1 | 0.454 | -0.0671 (inactive) | -1 (inactive) | 0.312 (inactive) | 0.662 (inactive) | 2.33 (inactive) | 0.101 (inactive) | -0.092 (inactive) | -0.336 | 0.262
23 | CN1C(=O)C2CC=C(C3=CCO[C@@H]3[C@H]3CCCN3S(=O)(=O)c3ccccc3[N+](=O)[O-])CC2C1=O (stereo not given in full) | 0.277 | 0.175 (inactive) | -0.354 (inactive) | -0.912 (inactive) | 0.425 (inactive) | 0.0123 (inactive) | 0.527 (inactive) | 0.189 (inactive) | 0.0213 | -0.187
24 | [N-]=[N+]=Nc1ccccc1C[C@]1(C(N)=O)COC(c2ccc(OCCCO)cc2)=N1 | 0.978 | -0.0745 (inactive) | 0.157 (inactive) | -0.265 (inactive) | 0.398 (inactive) | -0.762 (inactive) | 0.578 (inactive) | -0.364 (inactive) | 0.177 | 0.396
25 | CCOC(=O)C[C@H]1[C@H](OC(=O)c2ccc(-c3ccccc3)cc2)[C@@H](NC(=O)C2CCCCC2)c2cc(OCCCO)ccc2N1C(=O)Cc1ccc(OC)cc1 | -0.0995 | 0.857 (inactive) | -0.456 (inactive) | -0.175 (inactive) | 0.55 (inactive) | -0.442 (inactive) | 0.0009 (inactive) | 0.0016 (inactive) | -0.131 | -0.144
26 | CC(C)c1ccc(NN2C(C(O)C3=C[C@H]4C[C@@H](C3)C4(C)C)C=CC3C(=O)N(c4ccccc4)C(=O)C32)cc1 (stereo not given in full) | -1.11 | -1.8 (inactive) | 0.32 (inactive) | 0.0752 (inactive) | 0.863 (inactive) | 0.786 (inactive) | -0.326 (inactive) | -0.629 (inactive) | 0.319 | 0.339
